Measurements taken from PubChem BioAssay AID2014 (Sanford-Burnham Center for Chemical Genomics, 2009).
Out of some 290,000 compounds screened, about 3,000 (1%) were called active. The rule behind the calls is not given here. The sample as a whole holds a higher share of actives than the screen did.

Biological target: Polyadenylate-binding protein 1 (Homo sapiens) (UniProt P11940)
Assay: blockers of PABP interaction with poly(A) – biochemical, fluorescence polarization, uHTS, primary screen (AID 2014);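 note: calls also rest on retests at 20 µM and on dose response follow-up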
Settings: PABP-poly(A) RNA binding, stronger effect = higher value

Chain of Polyadenylate-binding protein 1 (Homo sapiens) (P11940 whole entry, looked up): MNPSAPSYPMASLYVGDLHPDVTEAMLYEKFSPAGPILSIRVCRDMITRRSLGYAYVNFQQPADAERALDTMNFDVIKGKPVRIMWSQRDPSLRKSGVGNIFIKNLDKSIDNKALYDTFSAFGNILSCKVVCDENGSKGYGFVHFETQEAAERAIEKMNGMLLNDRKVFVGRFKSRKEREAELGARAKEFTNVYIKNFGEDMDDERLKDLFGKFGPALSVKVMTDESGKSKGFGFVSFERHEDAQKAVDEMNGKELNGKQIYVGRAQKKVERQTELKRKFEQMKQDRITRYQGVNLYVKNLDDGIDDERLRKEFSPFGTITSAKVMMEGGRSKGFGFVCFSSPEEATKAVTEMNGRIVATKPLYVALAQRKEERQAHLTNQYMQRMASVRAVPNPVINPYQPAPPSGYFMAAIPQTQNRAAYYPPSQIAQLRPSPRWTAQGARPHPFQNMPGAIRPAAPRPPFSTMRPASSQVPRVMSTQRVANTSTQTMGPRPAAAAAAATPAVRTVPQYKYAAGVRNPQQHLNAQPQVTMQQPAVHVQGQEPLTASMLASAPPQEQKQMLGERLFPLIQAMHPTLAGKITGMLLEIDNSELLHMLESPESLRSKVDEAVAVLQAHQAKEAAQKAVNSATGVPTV

Row | Structure (SMILES) | inhibition (at 35 µM) | inhibition (confirmation repeats, at 20 µM) [%]
1 | O=C(CNC(=O)c1ccccc1F)c1ccc(Br)cc1 | 0.1% (inactive) | 
2 | CC(C)C[C@@H](CO)N1CCN(Cc2ccc(O)cc2)CCC1=O | 1.4% (inactive) | 
3 | O=C(OCc1cc2ccccc2[nH]c1=O)c1cccnc1 | -2.2% (inactive) | 
4 | O=C1CCCC(O)=C1N=Nc1ccc(S(=O)(=O)N2CCOCC2)cc1 | 14.4% (inactive) | 
5 | Cc1nc(N)nc(SCc2ccc([N+](=O)[O-])cc2)c1N | 7.3% (inactive) | 
6 | Cc1cc(C)cc(OCC(=O)NNC(=O)CCN2C(=O)c3ccccc3C2=O)c1 | 116% (active) | 74.1
7 | Cn1c(N)cc(-c2ccc(F)cc2)c(C#N)c1=O | 59.1% (active) | 69.9
8 | Cc1ccc(N2CCN(C(=O)c3cccs3)CC2)c(C)c1 | 3.2% (inactive) | 
9 | COc1ccc(C(C)=O)cc1CSc1nc2nc(C)cc(C)n2n1 | -7.3% (inactive) | 
10 | c1ccc(CCC2=NCCn3cccc32)cc1 | 67.5% (active) | 
11 | O=[N+]([O-])c1ccccc1/C=C/CN1CCC(O)CC1 | 4.7% (inactive) | 
12 | COc1ccc(C(=O)NCCNc2ccc([N+](=O)[O-])cn2)cc1 | -2.9% (inactive) | 
13 | Cc1cccc(N(C(=O)Cn2nnc(-c3ccc(C)o3)n2)C(C(=O)NC2CCCC2)c2ccncc2)c1 (centres undefined) | 11.1% (inactive) | 
14 | COc1ccccc1CN1CC(C(=O)NCCc2cn[nH]c2)CCC1=O (centres undefined) | 27% (inactive) | 
15 | CCOC(=O)N1CC=C2C(C#N)=C(N)C(C#N)(C#N)[C@H](c3cccs3)[C@H]2C1 | 82.2% (active) | 
16 | CCOC(=O)C1(Cc2ccccc2C)CCCN(C(=O)CCc2c(C)noc2C)C1 (centres undefined) | 2.2% (inactive) | 
17 | COc1cc(C(=O)N2CCN(C3CCC(C)CC3)CC2)cc(OC)c1OC (centres undefined) | 7.5% (inactive) | 
18 | Cc1ccc(Nc2nc(Cl)c(C=O)s2)cc1 | 40.3% (inactive) | 44.5
19 | Oc1c(Cl)cc(Cl)c(Cl)c1Cc1c(O)c(Cl)cc(Cl)c1Cl | -1.5% (active) | 84.7
20 | COc1ccc(-c2ocnc2C(=O)Nc2ccc3c(c2)CCC3)cc1 | 5.3% (inactive) | 
21 | COc1ccc(C(CNC(=O)c2ccc(S(=O)(=O)Nc3ccccc3F)cc2)N(C)C)cc1 (centres undefined) | 53.4% (active) | 116
22 | CC(C)=N/N=C1/NC(=O)C(Cc2ccccc2)S1 (centres undefined) | 4.2% (inactive) | 
23 | CCOC(=O)CNC(=O)CSc1ncccc1-c1nc2ccccc2[nH]1 | 0.2% (inactive) | 
24 | O=C(CCCN1CCc2[nH]c3ccc(F)cc3c2C1)c1ccc(F)cc1 | -1.4% (inactive) | 
